Results as given in PubChem BioAssay AID1030 (National Center for Advancing Translational Sciences (NCATS), 2008).
About 16,000 (7.3%) of roughly 220,000 compounds were called active. Roughly 25% stayed inconclusive and do not appear here. What follows is part of a selection rich in actives, with near analogues and random picks from the rest. Values without a mark were called inactive. Calls come from the whole dose curve; as a rule, active = well fitted inhibition curve with a large enough effect (not every such curve was filed as active); inconclusive = small, poorly fitted or top-dose-only effect, or another doubt; inactive = no such curve, though single readings can be large or run the other way.
Potency is the fitted concentration of half-maximal effect.
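Throughout, for activity, negative = inhibition: plate controls were no enzyme wells and a reference inhibitor.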

What follows are compounds tested against Aldehyde dehydrogenase 1A1 (Homo sapiens) (UniProt P00352) (assay: qHTS Assay for Inhibitors of Aldehyde Dehydrogenase 1 (ALDH1A1)). Settings: Purified ALDH1A1, NADH fluorescence, propionaldehyde substrate; series mostly up to 75.3 µM; activity, negative = inhibition: at the top concentration.
Sequence of Aldehyde dehydrogenase 1A1 (Homo sapiens) (P00352 whole entry, looked up): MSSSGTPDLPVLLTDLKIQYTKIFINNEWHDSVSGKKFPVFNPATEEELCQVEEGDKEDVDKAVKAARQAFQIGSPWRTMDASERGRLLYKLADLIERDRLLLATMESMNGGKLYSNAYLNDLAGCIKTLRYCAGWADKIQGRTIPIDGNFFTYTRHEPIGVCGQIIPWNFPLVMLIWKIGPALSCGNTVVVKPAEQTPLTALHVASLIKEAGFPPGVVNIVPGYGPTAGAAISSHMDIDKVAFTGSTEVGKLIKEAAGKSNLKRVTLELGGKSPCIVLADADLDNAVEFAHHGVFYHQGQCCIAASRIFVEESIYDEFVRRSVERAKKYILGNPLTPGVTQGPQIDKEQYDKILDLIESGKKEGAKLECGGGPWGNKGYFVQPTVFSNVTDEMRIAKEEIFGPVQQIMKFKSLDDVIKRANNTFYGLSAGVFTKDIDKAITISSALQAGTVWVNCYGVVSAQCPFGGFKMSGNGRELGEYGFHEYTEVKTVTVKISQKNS
In the case of COC(=O)C1=C(C)Nc2ncnn2C1c1ccco1 (configuration not stated), the “activity, negative = inhibition” value is reported as 2.79%. Fc1cccc(Cc2noc(CN3CCN(c4cnccn4)CC3)n2)c1 was tested, and the “activity, negative = inhibition” value was -4.08%. For O=C(Cc1ccc([N+](=O)[O-])cc1)N/N=C/c1ccco1, the “activity, negative = inhibition” value was -3.71%. O=C(CSc1nnnn1-c1ccc(O)cc1)N1N=C(c2ccc3ccccc3c2)CC1c1ccccc1 (configuration not stated) was tested, and the “activity, negative = inhibition” value was 6.07%. For O=C(C1CCCO1)N1CCN(C(=S)NC2CC2)CC1 (configuration not stated), the “activity, negative = inhibition” value was -0.777%. Cc1ccc(/C=C(\C#N)C(=O)Nc2cccc3ncccc23)o1 was tested, and the Potency was 8.91 µM (active). With CSc1ccccc1C(=O)NCc1ccccc1 the “activity, negative = inhibition” value was -0.536%. COC(=O)c1c(C)[nH]c(C)c1-c1ccc([N+](=O)[O-])cc1 was tested, and the “activity, negative = inhibition” value was -6.22%. With O=C(c1cccc(F)c1)N1CCN(c2ccc([N+](=O)[O-])c3cccnc23)CC1 the “activity, negative = inhibition” value was -6.77%. For COc1ccccc1NC(=O)/C=C/C(=O)O, the “activity, negative = inhibition” value was 2.77%. With O=C(NCc1ccco1)c1sc2cccc(F)c2c1Cl the Potency was 28.2 µM (active). With CN(C)c1nccc(NCc2ccccc2)c1C#N the “activity, negative = inhibition” value was -5.36%. In the case of Nc1nc(NC(=O)/C=C/c2ccc(F)cc2)nn1-c1ccccc1, the Potency is reported as “inactive”. COc1ccc(C(=O)Nc2c(N)nc(SCC(=O)N3CCC(C)CC3)[nH]c2=O)cc1OC was tested, and the “activity, negative = inhibition” value was -5.04%. For CN(C)CCCn1c(SCCN2C(=O)c3ccccc3C2=O)nc2ccccc2c1=O, the Potency was 20 µM (active). For O=C(NCc1cccnc1)c1nc(-c2cccs2)no1, the “activity, negative = inhibition” value was 9.75%. With Cc1ccccc1CCN(CC(=O)NC1CCCCC1)C(=O)c1csnn1 the “activity, negative = inhibition” value was -5.44%. In the case of COCCCNC(=S)NNC(=O)C(O)(c1ccccc1)c1ccccc1, the “activity, negative = inhibition” value is reported as 8.03%. With COc1ccc(N(C(=O)c2cccnc2)S(=O)(=O)c2ccc3c(c2)n(C)c(=O)n3C)cc1 the “activity, negative = inhibition” value was -5.62%. With CN(C)C(=O)c1nc2ccc(Cl)cn2c1CN1CCN(c2ncccn2)CC1 the “activity, negative = inhibition” value was -5.43%. For CC(c1ccco1)N(C(=O)c1ccc(S(=O)(=O)N2CCCCC2)cc1)c1ccccn1 (configuration not stated), the Potency was 12.6 µM (active). CCCCOc1ccc(C(=O)NCc2ccco2)cc1 was tested, and the “activity, negative = inhibition” value was 6.18%. For Cc1ccc(C)n1NC(=O)c1ccc([N+](=O)[O-])cc1, the “activity, negative = inhibition” value was -2.92%. With CC(C)c1nc(CNC(=O)CC2C(=O)NCCN2Cc2ccoc2)cs1 (configuration not stated) the “activity, negative = inhibition” value was -6.59%. In the case of Cc1nc(N)c(Br)c(C)c1Br, the “activity, negative = inhibition” value is reported as 1.53%. In the case of CCOc1cc(C(=O)OCC(=O)Nc2cccc(C)c2)ccc1OCC(=O)N1CCOCC1, the “activity, negative = inhibition” value is reported as 26.8%. In the case of Cc1sc2nc(CC(N)=O)[nH]c(=O)c2c1-c1ccccc1, the Potency is reported as 7.08 µM (active). For CN(C)/C=C(/C(=O)c1ccccc1Cl)S(C)(=O)=O, the “activity, negative = inhibition” value was 10.3%. In the case of CN(C)c1nc(N)nc(Cn2nnc(-c3ccc(C(F)(F)F)cc3)n2)n1, the “activity, negative = inhibition” value is reported as 6.45%. For CCOC(=O)C1CCCN(C(=O)/C=C/c2ccc(OC)cc2)C1 (configuration not stated), the Potency was 22.4 µM (active). Cc1ccc(CN(C)CC(=O)Nc2cccc([N+](=O)[O-])c2)o1 was tested, and the “activity, negative = inhibition” value was -12.7%. With Cc1nc2ccc(C(=O)N3CCN(c4ccccc4)CC3)cc2s1 the “activity, negative = inhibition” value was 0.77%. For O=C(NCc1cccs1)c1cc(-c2ccccn2)nc2ccc(Br)cc12, the “activity, negative = inhibition” value was 6.33%. In the case of O=C(CCN1C(=O)COc2ccccc21)NCCCN1CCN(c2ccc(F)cc2)CC1, the “activity, negative = inhibition” value is reported as 8.59%. With COc1cc(Cl)c(S(=O)(=O)n2cnc(C)c2)cc1Cl the “activity, negative = inhibition” value was 10.4%. With CCC(C)NC(=O)C1c2ccccc2Oc2ccccc21 (configuration not stated) the “activity, negative = inhibition” value was 7.74%. OCCNCc1cccc(OCc2ccccc2Cl)c1 was tested, and the “activity, negative = inhibition” value was 6.58%. For COc1ccc(N2CCN(C(=O)CSc3ncnc4c3cnn4-c3ccc(OC)cc3)CC2)cc1, the “activity, negative = inhibition” value was 5.3%. For Cc1cc(C)nc(N(C#N)CC(=O)Nc2ccccc2)n1, the Potency was 15.8 µM (active). For O=C(CCCc1ccccc1)NCc1ccccc1, the “activity, negative = inhibition” value was -5.53%. In the case of CC1CCCN(CC(O)COCc2ccccc2)C1 (configuration not stated), the “activity, negative = inhibition” value is reported as -2.88%. Cc1ccc(-n2ncc3c(=O)n(-c4ccc(C)c(C)c4)c(-c4ccco4)nc32)cc1 was tested, and the Potency was 25.1 µM (active). With CCCN(CCC)CCCNC(=O)CNC(=O)c1nn(-c2ccc(OC)cc2)c(=O)c2ccccc12 the “activity, negative = inhibition” value was -5.06%. For Cc1ccc(C(=O)Cn2cc([N+](=O)[O-])nc2C)cc1, the “activity, negative = inhibition” value was 9.11%. For C[C@H]1Cc2c(COc3ccccc3)nc3c(c2CO1)CN(C(=O)Nc1cccc(C#N)c1)CC3, the activity, negative = inhibition was -13.5% [at 13.5 µM]. For COc1cc(S(=O)(=O)N2CCOCC2)ccc1NC(=O)COc1ccc(N(C)S(=O)(=O)c2ccc(C)cc2)cc1, the “activity, negative = inhibition” value was 11.5%. In the case of CCN(CC(=O)NC(=O)NCc1ccccc1)Cc1nc2ccccc2c(=O)[nH]1, the “activity, negative = inhibition” value is reported as -9.25%. O=C(CC1NCCNC1=O)Nc1cc(Cl)cc(Cl)c1 (configuration not stated) was tested, and the “activity, negative = inhibition” value was 1.99%. CCOC(=O)N1CCN(C(c2cccnc2)c2ccc3cccnc3c2O)CC1 (configuration not stated) was tested, and the Potency was 1.58 µM (active). In the case of COC(=O)C1=C(C)OC(N)=C(C#N)C1c1cc(OC)ccc1OC (configuration not stated), the “activity, negative = inhibition” value is reported as 3.09%. Work on CCCCC1=CC2=CC(=O)C(C)(OC(=O)CC)C(=O)C2=CN1CCCOC(C)C (configuration not stated) yielded an activity, negative = inhibition of -5.05% [at 13.5 µM]. With Nn1c(Cc2cccc3ccccc23)nnc1SCC(=O)N1CC(=O)Nc2ccccc21 the Potency was 17.8 µM (active). With CCC(C(=O)OCC(=O)Nc1ccccc1-c1ccccc1)c1ccccc1 (configuration not stated) the “activity, negative = inhibition” value was -5.66%. For CN(CC(=O)Nc1ccc(S(=O)(=O)N2CCCC2)cc1)Cc1ccc(Cl)c(Cl)c1, the Potency was 20 µM (active). CCOC(=O)CCCNC(=O)COC(=O)c1cc(Br)c(Br)s1 was tested, and the “activity, negative = inhibition” value was 9.37%. In the case of O=C(C1=C[C@H](c2coc3ccccc3c2=O)C[C@H](OCc2ccc(CO)cc2)O1)N1CCOCC1, the “activity, negative = inhibition” value is reported as -3.13%. In the case of COc1ccc(-c2nc3c(c4c2C[C@H](c2ccccc2)OC4)CN(S(=O)(=O)c2c(C)noc2C)CC3)c(C)c1, the Potency is reported as 0.447 µM (active). With O=c1cc(O)nc(SCc2ccccc2Cl)[nH]1 the “activity, negative = inhibition” value was 1.42%. CN1CCNC(=O)C1CC(=O)N1CC=C(c2ccc(F)cc2)CC1 (configuration not stated) was tested, and the “activity, negative = inhibition” value was 1.45%. With Cc1ccc(N(C(=O)c2ccc(S(=O)(=O)N(C)C)cc2)C2C=CS(=O)(=O)C2)cc1 (configuration not stated) the “activity, negative = inhibition” value was -1.32%. In the case of Cc1cccc2cc(CN(Cc3ccc4c(c3)OCO4)Cc3nnnn3C3CCCC3)c(=O)[nH]c12, the Potency is reported as 11.2 µM (active). For CCSc1sc(CC)cc1C=O, the “activity, negative = inhibition” value was 16.6%. With COc1cc(C(=O)N2CCOCC2)cc(OC)c1OC the “activity, negative = inhibition” value was 12.8%. For O=C(N/N=C/c1sc(N2CCCCC2)nc1-c1cccs1)c1cccnc1, the Potency was 31.6 µM (active). In the case of O=C(NCc1ccccc1Cl)C1CCCO1 (configuration not stated), the “activity, negative = inhibition” value is reported as 2.19%. With Cc1ccccc1C1CC(c2cccs2)=NN1S(C)(=O)=O (configuration not stated) the “activity, negative = inhibition” value was -3.89%. In the case of CSc1sc(C(=O)NC(=O)NCc2cccnc2)c(C)c1-c1ccon1, the “activity, negative = inhibition” value is reported as -1.45%. Fc1cc(Br)ccc1NC(=S)Nc1cccnc1 was tested, and the “activity, negative = inhibition” value was 4.56%. With O=C(COC(=O)c1ccncc1)c1ccccc1 the “activity, negative = inhibition” value was -0.468%. COc1cccc(CNC(=O)c2n[nH]c3ccccc23)c1 was tested, and the “activity, negative = inhibition” value was 0.331%. CN1CCN(c2ccc(NC(=O)c3ccc4c(c3)OCCO4)cc2Cl)CC1 was tested, and the “activity, negative = inhibition” value was -6.09%. With NC(=O)c1ccc(N2CCOCC2)nc1 the “activity, negative = inhibition” value was -2.04%.
